Reference: PubChem BioAssay (NCI)
Compounds without any hit were thinned out: in the full panel of roughly 83,000, 20% have a hit.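 Activity criterion: percent growth below 10, measured after cells in 96-well plates were exposed to a single compound concentration for 48 hours.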 Active and inactive are the calls of the source.

How the values were obtained:
Test in all cases: NCI-60 one-dose screen, 48 h (100 = growth as untreated, 0 = no growth, -100 = all killed)
Details in all cases: 10 µM unless noted
NCI-H23 lung = system: NCI-H23 lung
NCI-H226 lung = system: NCI-H226 lung
NCI-H322M lung = system: NCI-H322M lung
HOP-62 NSCLC = system: HOP-62 NSCLC
NCI-H460 lung = system: NCI-H460 lung
HOP-92 NSCLC = system: HOP-92 NSCLC
NCI-H522 lung = system: NCI-H522 lung
A549/ATCC NSCLC = system: A549/ATCC NSCLC
786-0 renal = system: 786-0 renal
COLO 205 colon = system: COLO 205 colon

Measured: growth

NNc1nc(-c2cccnc2)nc2c1sc(=S)n2-c1ccccc1
inactive: NCI-H23 lung 102% | NCI-H226 lung 105% | NCI-H322M lung 101% | HOP-62 NSCLC 69.1% | NCI-H460 lung 107% | HOP-92 NSCLC 84.9% | NCI-H522 lung 58.7% | A549/ATCC NSCLC 87.7% | 786-0 renal 89.7% | COLO 205 colon 98.4%

O=C(Nc1ccc(Oc2cccc(F)c2)c(Cl)c1)c1cccnc1
inactive: NCI-H23 lung 44.9% | NCI-H226 lung 56.9% | NCI-H322M lung 50.8% | HOP-62 NSCLC 34% | NCI-H460 lung 24.7% | HOP-92 NSCLC 63.4% | NCI-H522 lung 36.2% | A549/ATCC NSCLC 35.5% | 786-0 renal 40.9% | COLO 205 colon 22.7%

Cc1ccc(C(=O)c2ccc(CC(=O)N/N=C/c3ccccc3O)n2C)cc1
inactive: NCI-H23 lung 82.9% | NCI-H226 lung 97% | NCI-H322M lung 78.9% | HOP-62 NSCLC 76% | NCI-H460 lung 76.6% | HOP-92 NSCLC 98.6% | NCI-H522 lung 75.2% | A549/ATCC NSCLC 86.1% | 786-0 renal 96.8% | COLO 205 colon 101%

COCCOc1cc2ncnc(N3CCN(c4ncc(S(=O)(=O)N5CCCCC5)cn4)CC3)c2cc1OCCOC
inactive: NCI-H23 lung 91.5% | NCI-H226 lung 97.2% | NCI-H322M lung 96.5% | HOP-62 NSCLC 118% | NCI-H460 lung 103% | HOP-92 NSCLC 89.5% | NCI-H522 lung 84.4% | A549/ATCC NSCLC 102% | 786-0 renal 108% | COLO 205 colon 121%

CCOC(=O)c1c(C(=O)c2cn(C)c3ccc(Br)cc23)c(-c2cn(C)c3ccc(Br)cc23)n(NC(=O)OC(C)(C)C)c1C
inactive: NCI-H23 lung 86.5% [100 µM] | NCI-H226 lung 89.7% [100 µM] | NCI-H322M lung 89.5% [100 µM] | HOP-62 NSCLC 56.1% [100 µM] | NCI-H460 lung 80.5% [100 µM] | NCI-H522 lung 89.6% [100 µM] | A549/ATCC NSCLC 74% [100 µM] | 786-0 renal 32% [100 µM] | COLO 205 colon 98.5% [100 µM]
active: HOP-92 NSCLC 4.73% [100 µM]

Nc1ncnc2c1N=C(c1ccc(Br)cc1)CC(c1cccc(Nc3ccnc4cc(C(F)(F)F)ccc34)c1)N2 (stereo not given)
inactive: NCI-H23 lung 62.7% | NCI-H226 lung 67.3% | NCI-H322M lung 95.6% | HOP-62 NSCLC 60.1% | NCI-H460 lung 59.1% | HOP-92 NSCLC 41.4% | NCI-H522 lung 74% | A549/ATCC NSCLC 55.2% | 786-0 renal 53.7% | COLO 205 colon 54.6%

c1ccc2cc(C[n+]3ccn(CCCCCCCCCCn4cc[n+](Cc5ccc6ccccc6c5)c4)c3)ccc2c1
active: NCI-H23 lung 5.67% | HOP-62 NSCLC -4.86% | HOP-92 NSCLC -23.6% | NCI-H522 lung -72.3% | COLO 205 colon -81.1%
inactive: NCI-H226 lung 39.5% | NCI-H322M lung 34.5% | NCI-H460 lung 11% | A549/ATCC NSCLC 18.5% | 786-0 renal 35.6%

CCCCCCCCCCC(CN(CC)CC)C(O)c1ccccc1 (stereo not given)
inactive: NCI-H23 lung 38% | NCI-H226 lung 15.4% | NCI-H322M lung 80.3% | HOP-62 NSCLC 53.4% | NCI-H460 lung 21.7% | A549/ATCC NSCLC 54.7% | 786-0 renal 49.1%
active: HOP-92 NSCLC -1.6% | NCI-H522 lung -14.4% | COLO 205 colon -42.6%

Oc1ccc(Cl)cc1/C=N\NC(=S)N/N=C/c1cc(Cl)ccc1O
inactive: NCI-H23 lung 50% | NCI-H226 lung 32.5% | NCI-H322M lung 34.4% | HOP-62 NSCLC 51.2% | NCI-H460 lung 14.7% | HOP-92 NSCLC 40.1% | A549/ATCC NSCLC 37.4% | 786-0 renal 21.4% | COLO 205 colon 41.5%
active: NCI-H522 lung -7.22%

COc1cc(-c2csc(NC(=O)c3ccc(N4CCOCC4)c(C(F)(F)F)c3)n2)cc(OC)c1OC
inactive: NCI-H23 lung 15.7% | NCI-H226 lung 41.6% | NCI-H322M lung 70.3% | HOP-62 NSCLC 34.2% | NCI-H460 lung 46.2% | HOP-92 NSCLC 57.6% | NCI-H522 lung 14.3% | A549/ATCC NSCLC 31.9% | 786-0 renal 37% | COLO 205 colon 18.9%

Cc1ccc2c(c1)=C/C(=C\c1cc(-c3ccccc3)oc1O)C(=O)N=2
inactive: NCI-H23 lung 95.3% | NCI-H226 lung 106% | NCI-H322M lung 104% | HOP-62 NSCLC 101% | NCI-H460 lung 113% | HOP-92 NSCLC 87.4% | NCI-H522 lung 97.4% | A549/ATCC NSCLC 105% | 786-0 renal 91.4% | COLO 205 colon 108%

CCCn1cc2c(=O)nc3sc(Cc4ccccc4)c(C)n3c2n1
inactive: NCI-H23 lung 103% | NCI-H226 lung 107% | NCI-H322M lung 98.5% | HOP-62 NSCLC 102% | NCI-H460 lung 101% | HOP-92 NSCLC 88.4% | NCI-H522 lung 75% | A549/ATCC NSCLC 83.5% | 786-0 renal 99.1% | COLO 205 colon 109%

COC12C=C/C(=C(/C(=O)OCc3ccncn3)C(=O)CCCCCCCCC3(OC)C=C/C(=C(/C(=O)OCc4ccncn4)C(=O)CCCCCCCC1)O3)O2
active: NCI-H23 lung -37.2% | NCI-H226 lung -71.8% | NCI-H322M lung -76.5% | NCI-H460 lung 1.29% | HOP-92 NSCLC -53.6% | NCI-H522 lung -13.1% | A549/ATCC NSCLC 6.41% | 786-0 renal -71.2% | COLO 205 colon 3.33%
inactive: HOP-62 NSCLC 23%

COC(=O)CC[C@@H]1O[C@@H](c2cccc(C(F)(F)F)c2)[C@@H](O)[C@H]1O
inactive: NCI-H23 lung 94.2% | NCI-H226 lung 103% | NCI-H322M lung 103% | HOP-62 NSCLC 103% | NCI-H460 lung 102% | HOP-92 NSCLC 84.3% | NCI-H522 lung 98.6% | A549/ATCC NSCLC 107% | 786-0 renal 103% | COLO 205 colon 108%

COc1cc2cc(NCc3cccc(Cl)c3)nc(C)c2cc1OC
inactive: NCI-H23 lung 22.6% | NCI-H226 lung 35.8% | NCI-H322M lung 37.4% | HOP-62 NSCLC 51.4% | NCI-H460 lung 22.7% | HOP-92 NSCLC 57.8% | NCI-H522 lung 18.3% | A549/ATCC NSCLC 41.3% | 786-0 renal 39.9% | COLO 205 colon 31.6%

COc1ccc(C(=O)Nc2cccc(-c3cc(=O)c4c(OC)c(OC)c(OC)cc4o3)c2)cc1
active: HOP-92 NSCLC 6.67%
inactive: NCI-H23 lung 57.5% | NCI-H226 lung 69.9% | NCI-H322M lung 55.1% | HOP-62 NSCLC 72.5% | NCI-H460 lung 42.1% | NCI-H522 lung 44.5% | A549/ATCC NSCLC 64.7% | 786-0 renal 55% | COLO 205 colon 73.1%

CN1CCN(C(=O)c2ccc(NC(=O)c3cc4c(nn3)NCCN4Cc3cc(Cl)ccc3Cl)cc2)CC1
inactive: NCI-H23 lung 74.3% | NCI-H226 lung 36.8% | NCI-H322M lung 95.8% | HOP-62 NSCLC 82.3% | NCI-H460 lung 53.4% | HOP-92 NSCLC 67.2% | NCI-H522 lung 36.1% | A549/ATCC NSCLC 55.2% | 786-0 renal 75.2% | COLO 205 colon 71.1%

Nc1cc(C(=O)NC[C@H]2CN(c3ccc(N4CCC(C(=O)O)CC4)cc3)C(=O)O2)ccc1Cl
inactive: NCI-H23 lung 95.1% | NCI-H226 lung 100% | NCI-H322M lung 107% | HOP-62 NSCLC 99% | NCI-H460 lung 103% | HOP-92 NSCLC 98.4% | NCI-H522 lung 92% | A549/ATCC NSCLC 98.5% | 786-0 renal 101% | COLO 205 colon 104%

CCN1CCN(C(=O)[C@]23CCC(C)(C)C[C@@H]2C2=CC[C@@H]4[C@@]5(C)CCC(=O)C(C)(C)[C@@H]5CC[C@@]4(C)[C@]2(C)CC3)CC1
inactive: NCI-H23 lung 64.9% | NCI-H226 lung 71% | NCI-H322M lung 81.2% | HOP-62 NSCLC 78.8% | NCI-H460 lung 25.5% | HOP-92 NSCLC 44.9% | NCI-H522 lung 44.7% | A549/ATCC NSCLC 46.1% | 786-0 renal 50.5% | COLO 205 colon 44.2%

CC/C(=C(/c1ccc(Cl)cc1)c1ccc(OCCN(C)C)cc1)c1ccc(Cl)cc1
active: COLO 205 colon -16.1%
inactive: NCI-H23 lung 73.5% | NCI-H226 lung 87.5% | NCI-H322M lung 83.6% | HOP-62 NSCLC 78.5% | NCI-H460 lung 37.3% | HOP-92 NSCLC 83.7% | NCI-H522 lung 70.3% | A549/ATCC NSCLC 61.2% | 786-0 renal 66.3%

COc1cc(C2c3cc(OC(C)=O)c(OC)cc3CC3C(=O)OCC32)ccc1OC(C)=O (stereo not given)
inactive: NCI-H23 lung 105% | NCI-H226 lung 107% | NCI-H322M lung 115% | HOP-62 NSCLC 91.8% | NCI-H460 lung 109% | HOP-92 NSCLC 53.7% | NCI-H522 lung 105% | A549/ATCC NSCLC 104% | 786-0 renal 96.4% | COLO 205 colon 119%

CC(C)c1ccc(Cc2cnc(NC(=O)c3cc(Br)cs3)s2)cc1
inactive: NCI-H23 lung 47.6% | NCI-H226 lung 24.5% | NCI-H322M lung 45.6% | HOP-62 NSCLC 35.8% | NCI-H460 lung 13.6% | HOP-92 NSCLC 35.7% | A549/ATCC NSCLC 31.4% | 786-0 renal 31.3% | COLO 205 colon 15.4%
active: NCI-H522 lung -1.16%

CCCOC(=O)Nc1nc2ccc(SCC(C)C)cc2s1
inactive: NCI-H23 lung 46.4% | NCI-H226 lung 52.4% | NCI-H322M lung 44.1% | HOP-62 NSCLC 40.7% | NCI-H460 lung 29.1% | HOP-92 NSCLC 48.4% | NCI-H522 lung 24.1% | A549/ATCC NSCLC 34.3% | 786-0 renal 40.4% | COLO 205 colon 11.6%

C=C(C)[C@@H]1CCC[C@]2(COS(=O)(=O)c3ccc(C)cc3)CC[C@]3(C)[C@@H](CC[C@@H]4[C@@]5(C)CCCNC(C)(C)[C@@H]5CC[C@]43C)[C@@H]12
active: NCI-H460 lung -49.1% | NCI-H522 lung -41% | A549/ATCC NSCLC -12% | 786-0 renal -77.5% | COLO 205 colon -86.1%
inactive: NCI-H23 lung 25.7% | NCI-H226 lung 82.1% | NCI-H322M lung 39.7% | HOP-62 NSCLC 69% | HOP-92 NSCLC 19%

Nc1nc2ccc(-c3nc4ccc5[nH]ncc5c4c4c3CCCC4)cc2s1
inactive: NCI-H23 lung 100% | NCI-H226 lung 112% | NCI-H322M lung 101% | HOP-62 NSCLC 101% | NCI-H460 lung 107% | HOP-92 NSCLC 106% | NCI-H522 lung 86.8% | A549/ATCC NSCLC 91.8% | 786-0 renal 108% | COLO 205 colon 106%

C=C(C)[C@@H]1CC[C@]2(C(=O)O)CC[C@]3(C)[C@H](CC[C@@H]4[C@@]5(C)CCC(NC(=O)c6cccc(OC(C)=O)c6OC(C)=O)C(C)(C)[C@@H]5CC[C@]43C)[C@@H]12 (stereo not given in full)
active: NCI-H23 lung 1.89% | NCI-H226 lung -17.4% | NCI-H322M lung 8.78% | HOP-62 NSCLC -14.6% | NCI-H460 lung -39.4% | HOP-92 NSCLC -11% | NCI-H522 lung -11.4% | A549/ATCC NSCLC -6.31% | 786-0 renal -3.81% | COLO 205 colon -11.3%
